# Laboratory results published in the supplement of paper PMC10037445.
# The full ranking holds about 2,900 compounds; the median of “NF-kB SEAP reporter activity, fold change vs agonist alone” is about 0.99, and the highest 2% start at about 2.6. The entries come from a sample that favours the highest values as a whole.
# Legend:
# RAW-Dual [1] = assay: NF-kB SEAP reporter activity, fold change vs agonist alone; higher = enhanced NF-kB activity
# How it was run: (§1)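 RAW-Dual macrophages were seeded in DMEM at 50,000 cells/well in 384-well plates, given 50 nL of library stock by pin tool, and given a PRR agonist 1 h later. Plates were held at 37 °C, 5% CO2 for 20 hours, after which supernatant was read for IRF by QuantiLuc luminescence and for NF-κB by QuantiBlue absorbance at 620 nm. Reporter activity is expressed as fold change over wells that received agonist alone. A well was called cytotoxic when IncuCyte confluency fell below 70% of agonist controls in both mask sets.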
# RAW-Dual [2] = assay: NF-kB SEAP reporter activity, fold change vs agonist alone; cytotoxicity flag (confluency mask): not cytotoxic; higher = enhanced NF-kB activity
# How it was run: as §1
# RAW-Dual [3] = assay: NF-kB SEAP reporter activity, fold change vs agonist alone; cytotoxicity flag (confluency mask): cytotoxic (confluency <70% of control); higher = enhanced NF-kB activity
# How it was run: as §1
# [4] = library stock concentration (final ~1000-fold dilution): 10 mM, cytotoxicity flag (confluency mask): not cytotoxic, agonist: Imiquimod (TLR7) […]
# [5] = library stock concentration (final ~1000-fold dilution): 10 mM, cytotoxicity flag (confluency mask): not cytotoxic, agonist: MPLA (TLR4) […]
# [6] = agonist: ODN 1826 (TLR9) 0.5 ug/mL
# [7] = agonist: Pam2CSK4 (TLR2/6) 0.1 ug/mL
# [8] = agonist: Pam3CSK4 (TLR2/1) 0.1 ug/mL
# [9] = library stock concentration (final ~1000-fold dilution): 10 mM water, cytotoxicity flag (confluency mask): not cytotoxic, agonist: Imiquimod (TLR7) […]
# [10] = library stock concentration (final ~1000-fold dilution): 10 mM water, cytotoxicity flag (confluency mask): not cytotoxic, agonist: MPLA (TLR4) […]
smiles,measurement,setting,value
CC(C)Oc1ccc(C(=O)NC(CNC(=O)CN(C)C)Cc2ccc(-c3cn4cccc(C(C)O)c4n3)cc2)cc1Cl (configuration not stated),NF-kB SEAP reporter activity,RAW-Dual [1]; [4],1.37
same,NF-kB SEAP reporter activity,RAW-Dual [1]; [5],1.39
CC(C)Oc1ccc(C(=O)NC(CNC(=O)CN(C)C)Cc2ccc(-c3cn4cccc(C(C)O)c4n3)cc2)cc1Cl (configuration not stated) (library stock concentration (final ~1000-fold dilution): 10 mM),NF-kB SEAP reporter activity,RAW-Dual [2]; agonist: LPS (TLR4) 0.1 ug/mL,0.934
same,NF-kB SEAP reporter activity,RAW-Dual [2]; [6],0.199
same,NF-kB SEAP reporter activity,RAW-Dual [2]; [7],1.02
same,NF-kB SEAP reporter activity,RAW-Dual [2]; [8],1.03
Nc1ncnc2c1c(I)cn2C1OC(CO)C(O)C1O (configuration not stated) (library stock concentration (final ~1000-fold dilution): 10 mM),NF-kB SEAP reporter activity,RAW-Dual [3]; agonist: LPS (TLR4) 0.1 ug/mL,0.213
same,NF-kB SEAP reporter activity,RAW-Dual [3]; [6],0.195
same,NF-kB SEAP reporter activity,RAW-Dual [3]; [7],0.0844
same,NF-kB SEAP reporter activity,RAW-Dual [3]; [8],0.123
Nc1ncnc2c1c(I)cn2C1OC(CO)C(O)C1O (configuration not stated),NF-kB SEAP reporter activity,"RAW-Dual [1]; library stock concentration (final ~1000-fold dilution): 10 mM, cytotoxicity flag (confluency mask): cytotoxic (confluency <70% of control), agonist: Imiquimod (TLR7) […]",0.145
same,NF-kB SEAP reporter activity,"RAW-Dual [1]; library stock concentration (final ~1000-fold dilution): 10 mM, cytotoxicity flag (confluency mask): cytotoxic (confluency <70% of control), agonist: MPLA (TLR4) […]",0.26
C=C1CCC(O)CC1=CC=C1CCCC2(C)C1CCC2C(C)CCCC(C)C (configuration not stated) (library stock concentration (final ~1000-fold dilution): 1 mM),NF-kB SEAP reporter activity,RAW-Dual [2]; agonist: LPS (TLR4) 0.1 ug/mL,0.593
same,NF-kB SEAP reporter activity,RAW-Dual [2]; [6],1.12
same,NF-kB SEAP reporter activity,RAW-Dual [2]; [7],1.12
same,NF-kB SEAP reporter activity,RAW-Dual [2]; [8],1.27
C=C1CCC(O)CC1=CC=C1CCCC2(C)C1CCC2C(C)CCCC(C)C (configuration not stated),NF-kB SEAP reporter activity,"RAW-Dual [1]; library stock concentration (final ~1000-fold dilution): 1 mM, cytotoxicity flag (confluency mask): not cytotoxic, agonist: Imiquimod (TLR7) […]",1.17
same,NF-kB SEAP reporter activity,"RAW-Dual [1]; library stock concentration (final ~1000-fold dilution): 1 mM, cytotoxicity flag (confluency mask): not cytotoxic, agonist: MPLA (TLR4) […]",0.651
O=C(O)CCN1C(=O)C(=Cc2ccc(-c3ccc([N+](=O)[O-])cc3)o2)SC1=S,NF-kB SEAP reporter activity,RAW-Dual [1]; [4],0.675
same,NF-kB SEAP reporter activity,RAW-Dual [1]; [5],0.731
O=C(O)CCN1C(=O)C(=Cc2ccc(-c3ccc([N+](=O)[O-])cc3)o2)SC1=S (library stock concentration (final ~1000-fold dilution): 10 mM),NF-kB SEAP reporter activity,RAW-Dual [2]; agonist: LPS (TLR4) 0.1 ug/mL,0.807
same,NF-kB SEAP reporter activity,RAW-Dual [2]; [6],0.649
same,NF-kB SEAP reporter activity,RAW-Dual [2]; [7],0.104
same,NF-kB SEAP reporter activity,RAW-Dual [2]; [8],0.296
COc1ccc(-c2ccc3c(N4CCOCC4)nc(N4CC(C)OC(C)C4)nc3n2)cc1CO (configuration not stated),NF-kB SEAP reporter activity,RAW-Dual [1]; [4],0.91
same,NF-kB SEAP reporter activity,RAW-Dual [1]; [5],0.935
COc1ccc(-c2ccc3c(N4CCOCC4)nc(N4CC(C)OC(C)C4)nc3n2)cc1CO (configuration not stated) (library stock concentration (final ~1000-fold dilution): 10 mM),NF-kB SEAP reporter activity,RAW-Dual [2]; agonist: LPS (TLR4) 0.1 ug/mL,0.793
same,NF-kB SEAP reporter activity,RAW-Dual [2]; [6],0.836
same,NF-kB SEAP reporter activity,RAW-Dual [2]; [7],0.365
same,NF-kB SEAP reporter activity,RAW-Dual [2]; [8],0.707
Cl.O=c1n(CCCN2CCN(c3cccc(Cl)c3)CC2)nc2ccccn12,NF-kB SEAP reporter activity,"RAW-Dual [1]; library stock concentration (final ~1000-fold dilution): 2 mM, cytotoxicity flag (confluency mask): not cytotoxic, agonist: Imiquimod (TLR7) […]",1.05
same,NF-kB SEAP reporter activity,"RAW-Dual [1]; library stock concentration (final ~1000-fold dilution): 2 mM, cytotoxicity flag (confluency mask): not cytotoxic, agonist: MPLA (TLR4) […]",1.08
O=c1n(CCCN2CCN(c3cccc(Cl)c3)CC2)nc2ccccn12 (library stock concentration (final ~1000-fold dilution): 10 mM),NF-kB SEAP reporter activity,RAW-Dual [2]; agonist: LPS (TLR4) 0.1 ug/mL,2.72
same,NF-kB SEAP reporter activity,RAW-Dual [2]; [6],1.65
same,NF-kB SEAP reporter activity,RAW-Dual [2]; [7],1.15
same,NF-kB SEAP reporter activity,RAW-Dual [2]; [8],1.22
CCc1nn(CCCN2CCN(c3cccc(Cl)c3)CC2)c(=O)n1CCOc1ccccc1.Cl,NF-kB SEAP reporter activity,RAW-Dual [1]; [5],0.878
CCc1nn(CCCN2CCN(c3cccc(Cl)c3)CC2)c(=O)n1CCOc1ccccc1.Cl (library stock concentration (final ~1000-fold dilution): 10 mM),NF-kB SEAP reporter activity,RAW-Dual [2]; agonist: LPS (TLR4) 0.1 ug/mL,0.981
same,NF-kB SEAP reporter activity,RAW-Dual [2]; [6],0.799
same,NF-kB SEAP reporter activity,RAW-Dual [2]; [7],0.822
same,NF-kB SEAP reporter activity,RAW-Dual [2]; [8],0.646
O=c1n(CCCN2CCN(c3cccc(Cl)c3)CC2)nc2ccccn12,NF-kB SEAP reporter activity,RAW-Dual [1]; [4],2.36
same,NF-kB SEAP reporter activity,RAW-Dual [1]; [5],2.42
Cl.O=c1n(CCCN2CCN(c3cccc(Cl)c3)CC2)nc2ccccn12 (library stock concentration (final ~1000-fold dilution): 2 mM),NF-kB SEAP reporter activity,RAW-Dual [2]; agonist: LPS (TLR4) 0.1 ug/mL,1.15
same,NF-kB SEAP reporter activity,RAW-Dual [2]; [6],1.04
same,NF-kB SEAP reporter activity,RAW-Dual [2]; [7],1.1
same,NF-kB SEAP reporter activity,RAW-Dual [2]; [8],1.37
COc1nc(N)nc2c1ncn2C1OC(CO)C(O)C1O (configuration not stated) (library stock concentration (final ~1000-fold dilution): 10 mM),NF-kB SEAP reporter activity,RAW-Dual [2]; agonist: LPS (TLR4) 0.1 ug/mL,1.43
same,NF-kB SEAP reporter activity,RAW-Dual [2]; [6],0.996
same,NF-kB SEAP reporter activity,RAW-Dual [2]; [7],1.08
same,NF-kB SEAP reporter activity,RAW-Dual [2]; [8],1.23
COc1nc(N)nc2c1ncn2C1OC(CO)C(O)C1O (configuration not stated),NF-kB SEAP reporter activity,RAW-Dual [1]; [4],0.924
same,NF-kB SEAP reporter activity,RAW-Dual [1]; [5],0.994
CCOc1ccc(CC2NC(=O)CCSSCC(C(=O)N3CCCC3C(=O)NC(CCCN)C(=O)NCC(N)=O)NC(=O)C(CC(N)=O)NC(=O)C(C(C)O)NC(=O)C(C(C)CC)NC2=O)cc1 (configuration not stated) (library stock concentration (final ~1000-fold dilution): 10 mM water),NF-kB SEAP reporter activity,RAW-Dual [2]; agonist: LPS (TLR4) 0.1 ug/mL,1.22
same,NF-kB SEAP reporter activity,RAW-Dual [2]; [6],1.15
same,NF-kB SEAP reporter activity,RAW-Dual [2]; [7],1.22
same,NF-kB SEAP reporter activity,RAW-Dual [2]; [8],1.02
CCOc1ccc(CC2NC(=O)CCSSCC(C(=O)N3CCCC3C(=O)NC(CCCN)C(=O)NCC(N)=O)NC(=O)C(CC(N)=O)NC(=O)C(C(C)O)NC(=O)C(C(C)CC)NC2=O)cc1 (configuration not stated),NF-kB SEAP reporter activity,RAW-Dual [1]; [9],0.981
same,NF-kB SEAP reporter activity,RAW-Dual [1]; [10],1.06
COc1cc2c(cc1OC)C(=O)C(CC1CCN(Cc3ccccc3)CC1)C2.Cl (configuration not stated),NF-kB SEAP reporter activity,RAW-Dual [1]; [9],0.84
same,NF-kB SEAP reporter activity,RAW-Dual [1]; [10],1.08
COc1cc2c(cc1OC)C(=O)C(CC1CCN(Cc3ccccc3)CC1)C2.Cl (configuration not stated) (library stock concentration (final ~1000-fold dilution): 10 mM water),NF-kB SEAP reporter activity,RAW-Dual [2]; agonist: LPS (TLR4) 0.1 ug/mL,1.35
same,NF-kB SEAP reporter activity,RAW-Dual [2]; [6],1.16
same,NF-kB SEAP reporter activity,RAW-Dual [2]; [7],1.28
same,NF-kB SEAP reporter activity,RAW-Dual [2]; [8],1.29
COC(=O)NC(C(=O)NC(Cc1ccccc1)C(O)CN(Cc1ccc(-c2ccccn2)cc1)NC(=O)C(NC(=O)OC)C(C)(C)C)C(C)(C)C.O=S(=O)(O)O (configuration not stated) (library stock concentration (final ~1000-fold dilution): 10 mM),NF-kB SEAP reporter activity,RAW-Dual [2]; agonist: LPS (TLR4) 0.1 ug/mL,1.54
same,NF-kB SEAP reporter activity,RAW-Dual [2]; [6],2.67
same,NF-kB SEAP reporter activity,RAW-Dual [2]; [7],1.47
same,NF-kB SEAP reporter activity,RAW-Dual [2]; [8],1.68
CC(C)CC(NC(=O)C(Cc1ccccc1)CC(O)C(Cc1ccccc1)NC(=O)OC(C)(C)C)C(=O)NC(Cc1ccccc1)C(N)=O (configuration not stated) (library stock concentration (final ~1000-fold dilution): 10 mM),NF-kB SEAP reporter activity,RAW-Dual [2]; agonist: LPS (TLR4) 0.1 ug/mL,1.25
same,NF-kB SEAP reporter activity,RAW-Dual [2]; [6],0.998
same,NF-kB SEAP reporter activity,RAW-Dual [2]; [7],0.929
same,NF-kB SEAP reporter activity,RAW-Dual [2]; [8],0.958
COC(=O)NC(C(=O)NC(Cc1ccccc1)C(O)CN(Cc1ccc(-c2ccccn2)cc1)NC(=O)C(NC(=O)OC)C(C)(C)C)C(C)(C)C.O=S(=O)(O)O (configuration not stated),NF-kB SEAP reporter activity,RAW-Dual [1]; [4],2.01
same,NF-kB SEAP reporter activity,RAW-Dual [1]; [5],1.56
COC(=O)NC(C(=O)NC(Cc1ccccc1)C(O)CN(Cc1ccc(-c2ccccn2)cc1)NC(=O)C(NC(=O)OC)C(C)(C)C)C(C)(C)C (configuration not stated) (library stock concentration (final ~1000-fold dilution): 10 mM),NF-kB SEAP reporter activity,RAW-Dual [2]; agonist: LPS (TLR4) 0.1 ug/mL,1.03
same,NF-kB SEAP reporter activity,RAW-Dual [2]; [6],1.02
same,NF-kB SEAP reporter activity,RAW-Dual [2]; [7],1.11
same,NF-kB SEAP reporter activity,RAW-Dual [2]; [8],0.79
CC(C)CC(NC(=O)C(Cc1ccccc1)CC(O)C(Cc1ccccc1)NC(=O)OC(C)(C)C)C(=O)NC(Cc1ccccc1)C(N)=O (configuration not stated),NF-kB SEAP reporter activity,RAW-Dual [1]; [4],0.843
same,NF-kB SEAP reporter activity,RAW-Dual [1]; [5],1.02
COC(=O)NC(C(=O)NC(Cc1ccccc1)C(O)CN(Cc1ccc(-c2ccccn2)cc1)NC(=O)C(NC(=O)OC)C(C)(C)C)C(C)(C)C (configuration not stated),NF-kB SEAP reporter activity,RAW-Dual [1]; [5],0.961
CC(C)C1=CC2=CCC3C(C)(C(=O)O)CCCC3(C)C2CC1 (configuration not stated),NF-kB SEAP reporter activity,RAW-Dual [1]; [5],1.07
CC(C)C1=CC2=CCC3C(C)(C(=O)O)CCCC3(C)C2CC1 (configuration not stated) (library stock concentration (final ~1000-fold dilution): 10 mM),NF-kB SEAP reporter activity,RAW-Dual [2]; agonist: LPS (TLR4) 0.1 ug/mL,0.876
same,NF-kB SEAP reporter activity,RAW-Dual [2]; [6],0.965
same,NF-kB SEAP reporter activity,RAW-Dual [2]; [7],1.03
same,NF-kB SEAP reporter activity,RAW-Dual [2]; [8],0.83
